Experimental data reported in ChEMBL document CHEMBL3988442, “University of Dundee, Small-Polar-MMV Screening Library” (2021).

How the values were obtained:
[1] = target: T1, Aspartate--tRNA(Asp/Asn) ligase (Mycobacterium tuberculosis (strain ATCC 25618 / H37Rv)) (UniProt P9WFW3); experiment: Assay for Asp RNA synthetase-1 from Mycobacterium tuberculosis; format: functional; design: scale not given: direction of the effect not stated beside the values; details: 30 µM; also: in the data most compounds retested in dose-response had high values
T1 sequence (whole entry): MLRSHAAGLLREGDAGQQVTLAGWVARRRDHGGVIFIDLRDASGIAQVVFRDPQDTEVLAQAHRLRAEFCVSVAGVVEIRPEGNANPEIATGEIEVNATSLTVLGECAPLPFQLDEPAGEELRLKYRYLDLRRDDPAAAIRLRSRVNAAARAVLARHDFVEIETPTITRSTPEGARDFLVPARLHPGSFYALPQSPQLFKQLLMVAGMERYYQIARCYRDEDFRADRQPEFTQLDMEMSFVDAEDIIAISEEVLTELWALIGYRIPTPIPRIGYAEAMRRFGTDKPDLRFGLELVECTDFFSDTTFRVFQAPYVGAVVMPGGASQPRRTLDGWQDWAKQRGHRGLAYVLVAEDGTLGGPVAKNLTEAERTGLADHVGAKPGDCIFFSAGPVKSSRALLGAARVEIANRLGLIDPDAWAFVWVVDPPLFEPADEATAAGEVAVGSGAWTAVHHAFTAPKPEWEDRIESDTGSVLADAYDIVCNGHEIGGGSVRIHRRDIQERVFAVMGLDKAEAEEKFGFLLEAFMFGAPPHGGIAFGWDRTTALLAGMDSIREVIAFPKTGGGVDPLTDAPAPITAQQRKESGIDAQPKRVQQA

[2] = target: Shiga toxin 2 (Escherichia coli O157:H7) (UniProt P09385+P09386); experiment: E. coli 0.157:H7 Shiga Toxin SOP - stx2 screening assay; format: functional; design: scale not given: direction of the effect not stated beside the values; details: 30 µM

SMILES | Percent Effect [1] [%] | Percent Effect [2] [%]
COc1cc(C)c(C(C)NC(=O)Nc2nnc(C)s2)cc1OC (configuration not stated) | -7.26 | 9.98
Cc1cnc(CN2CCCC(c3cc(C(F)(F)F)[nH]n3)C2)cn1 (configuration not stated) | -6.86 | 7.14
CCc1cnc(CN(C)C2CCN(CCc3cccs3)C2)o1 (configuration not stated) | 2.92 | 23.3
CC(=O)N1CCC(c2nccnc2Oc2ccccc2)CC1 | -0.819 | -5.88
COCCCC(=O)NS(=O)(=O)c1ccc2c(c1)OCCCO2 | -1.35 | 23.1
CC(C)CNC(=O)Nc1ccc(CN2CCOC2=O)cc1 | 1.75 | -53.2
CCCc1cc(NC2CCc3ncnn3C2)n2ncnc2n1 (configuration not stated) | -2.01 | 1.41
CCN(CC1CCCO1)C(=O)Nc1cc(C(=O)OC)ccc1F (configuration not stated) | -1.37 | 15.3
COc1ccc(Cl)cc1C(=O)N1CCOC2(CNCCOC2)C1 (configuration not stated) | -0.926 | 11.2
CN(Cc1ncc[nH]1)S(=O)(=O)c1cccc(C(=O)N2CCOCC2)c1 | 8.16 | -12.2
FC(F)(F)Cn1ccnc1CN1CCCC1c1noc(C2CC2)n1 (configuration not stated) | 11.5 | -34
Cc1nc(CCNC(=O)N2CCC(Cc3cnn(C)c3)C2)cs1 (configuration not stated) | -5.21 | -13.9
NC[C@H]1CC[C@H](C(NC(=O)c2ccccn2)c2ccccn2)CC1 (some centres not stated) | 1.43 | 17
O=C(Cc1ccccn1)N1C[C@@H]2CC[C@H](C1)N(Cc1ccccc1)C2=O | -1.24 | -4.09
CC(C)Sc1nnc(CCNC(=O)OC(C)(C)C)o1 | -0.987 | -76.8
COc1ccc(CC(=O)N2CCc3nnc(N(C)C)cc3C2)cc1F | 2.43 | -57.1
CS(=O)(=O)NCC1CCCN(C(=O)c2cc3ccccc3o2)C1 (configuration not stated) | 3.19 | -22
COc1ccccc1C(=O)NC(CC(=O)O)c1cccs1 (configuration not stated) | 5.75 | -32.6
O=C(N[C@@H]1CN(Cc2ccc3c(c2)OCO3)[C@@H]2CCCO[C@@H]21)C1CC1 | 5.97 | 9.3
Cc1ccc(-n2nnc(CC(=O)N3CCSCC3)c2C)cc1 | 2.79 | -35.4
CC(C)Oc1ncccc1CNC(=O)c1cc[nH]n1 | -1.4 | 18.4
CC(C)(C)NC(=O)C1CSCN1S(=O)(=O)c1cccc(F)c1 (configuration not stated) | 10.2 | -19.4
CNC(=O)c1cc(S(=O)(=O)C(C)C)cs1 | -3.82 | -3.3
CNC(=O)CCc1cc(C)nc(C2CCCN2)n1 (configuration not stated) | 7.7 | 9.84
O=C(Cc1ccc2c(c1)CCC2)NCCNc1ncccn1 | -1.71 | 7.96
O=C1NCC2(CCCN(Cc3ccc(Cl)s3)C2)Oc2ccccc21 (configuration not stated) | -6.49 | -53.7

SMILES | Percent Effect [1] [%] | Percent Effect [2] [%]
COc1cccc(OC)c1C(=O)N1CCN(c2ccccc2F)CC1 | 1.49 | 35.2
CCn1cnnc1CNC(=O)N1CCOCC1 | -11.7 | 7.05
CCn1c(Cn2cncn2)nnc1C1CCN(Cc2ccc(C)o2)CC1 | -3.48 | 18.7
Cc1ccc(C2CSCCN2C(=O)C2=CCCC2)o1 (configuration not stated) | 6.9 | 5.19
CC(C)c1nnc2ccc(N3CCC(C(=O)Nc4nccs4)CC3)nn12 | -2.93 | -32.8
Cn1nnc2cc(C(=O)N3CCCC3Cc3ccccc3)ccc21 (configuration not stated) | 2.04 | -54.6
O=C(c1ccc(Br)o1)N1CCCC(n2cncn2)C1 (configuration not stated) | 5.01 | -10.4
Cc1nc(NC2CCCC2)cc(C2CCN2C(=O)c2ccccc2)n1 (configuration not stated) | -4.99 | -18.1
CCOCC(O)CN1CCN(C(=O)c2ccnc(N(C)C)c2)CC1 (configuration not stated) | -2.58 | -13.4
Cc1nn(C)c(C)c1CC(=O)N1CCC(N(C)c2cccnn2)CC1 | -4.15 | 27.2
O=C(NCc1ccc(-c2ccn[nH]2)cc1)N1CCC(N2CCCC2)C1 (configuration not stated) | -3.65 | 9.65
c1cnnc(N2CCCC2CNc2ncnc3ccccc23)c1 (configuration not stated) | 3.45 | -33.7
CCN(CC1CCCO1)C(=O)Nc1cc(OC)c(OC)cc1C (configuration not stated) | -2.8 | -9.12
Cc1nc(C)n(CC2CCCN(c3ncnc4sccc34)C2)n1 (configuration not stated) | 1.08 | 21.2
CCOc1ncccc1NC(=O)N1CCN(c2cccc(C)c2C)CC1 | 1.92 | 38.1
CCO[C@@H]1CO[C@@]2(CCCN(C(=O)COc3ccccc3OC)C2)C1 | 1.03 | -25.3
O=C1CC2(CCN(S(=O)(=O)c3cccs3)C2)CN1c1ccccc1 (configuration not stated) | 3.64 | 7.29
O=C(CCC1CCCC1)N1CCC(c2ncc3c(n2)CCNC3)CC1 | -3.47 | -54.5
CCc1noc(CNc2cc(F)ccc2OCC2CCCO2)n1 (configuration not stated) | 0.569 | -4.24
Cc1ccc(N2CC3(CCN(C(=O)c4ccoc4)C3)C2)nn1 | -1.37 | -33.4
CCNC(=O)c1ccnc(NCC2COc3cc(OC)ccc3C2)c1 (configuration not stated) | -2.64 | -9.33
CN(Cc1ccncc1)CC(c1cccs1)N1CCOCC1 (configuration not stated) | -5.01 | -26
Cc1nn(-c2ccccc2)nc1C(=O)N1CCCC1c1cnn(C)c1 (configuration not stated) | 2.1 | 18.4
Cn1cccc1C(=O)N1CCCC2(CCCN2Cc2cccnc2)C1 (configuration not stated) | 7.03 | 19.4
Cc1cnc(C(=O)N2CCCCC2c2[nH]ncc2S(C)(=O)=O)cn1 (configuration not stated) | 2.63 | -5.44
Cc1nc(CN2CCOC(CN(C)c3cccnn3)C2)cs1 (configuration not stated) | -1.09 | 7.32

SMILES | Percent Effect [1] [%] | Percent Effect [2] [%]
CCc1c(C)nc2cc(C3CCN(Cc4ccccc4F)C3)nn2c1O (configuration not stated) | 4.45 | -125
O=c1c2sccc2nc2n1CCN(Cc1cccs1)CC2 | 6.74 | 8.96
Cn1c(CC2CCS(=O)(=O)C2)nnc1SCCOc1cccc(Cl)c1 (configuration not stated) | 2.13 | -13
CC(C)c1noc(CN(Cc2ccccc2F)C2CC2)n1 | 12.6 | -59.6
CCN1CCN(C(=O)NCCOc2ccc3c(c2)OCO3)CC1 | -4.65 | -50
O=C(c1ccc(Br)o1)N1CCN(Cc2ccc(OC(F)(F)F)cc2)CC1 | -5.95 | 16.1
COCCN1CCC(Cc2cncc(-c3ccc(C(=O)O)cc3)n2)C1 (configuration not stated) | 4.51 | 8.34
Cc1cnn(CCNCc2csc(-c3ccc4c(c3)OCO4)n2)c1 | 1.41 | 23.7
Cc1ncc2c(n1)CCN(C(=O)Cc1c(C)noc1C)C2 | -2.87 | -13.9
CCc1noc(C(C)N(C)CC(=O)Nc2cccc(C)n2)n1 (configuration not stated) | -1.61 | -14.2
CC(=O)Nc1nc(C(=O)N2CCCC(n3ccnc3)C2)cs1 (configuration not stated) | -1.21 | 0.121
COc1c(C2CCCN2C(=O)c2ccc(Cl)o2)c(C)nn1C (configuration not stated) | -4.35 | 9.5
CC(C)c1nnc2n1CCN(CCCS(=O)(=O)c1ccccc1)C2 | -5.16 | -15.3
Cc1noc(C)c1CN(C)C(=O)c1ccc(NC2CC2)nc1 | 5.06 | 26.3
Cc1occc1C(=O)NCc1ccc(N2CCCC(C(N)=O)C2)cc1 (configuration not stated) | 1.75 | -14.7
CCOCC(=O)N1C[C@@H](O)[C@H](N(C)Cc2ccc(OC)cc2)C1 | -0.849 | 14.7
CCCc1ncc(C(=O)N2CCOC(c3nc(C)n[nH]3)C2)s1 (configuration not stated) | 0.888 | 2.31
Fc1ccc(CN2CCC(c3n[nH]c4nccnc34)CC2)cc1F | 0.372 | -8.59
Cc1cccnc1NCCNC(=O)[C@H]1CNC[C@@H](C(=O)N2CCCC2)C1 | -0.342 | -7.88
CC(C)C1CN(C(=O)c2ccc(C(N)=O)cc2)CCS1 (configuration not stated) | 9.66 | -45.2
O=S(=O)(CCNCc1ccc2c(c1)CCO2)N1CCOCC1 | 0.97 | -25.2
O=C(c1ccsc1)N1CCCC(c2cc(C(F)(F)F)[nH]n2)C1 (configuration not stated) | 7.19 | 28
COc1cnc(N2CCC(Oc3ccccc3OC)(C(=O)O)CC2)nc1 | -1.16 | -0.671
COc1ccc(C(C)NC(=O)NCCCn2cncn2)cc1F (configuration not stated) | 7.3 | -14.5
N#Cc1cccc(CN2CC[C@@H]3[C@@H]2CC(=O)N3Cc2cccnc2)c1 | 4.04 | -0.447
Cc1ccc(CC(=O)N2CCOC(c3nc(C)n[nH]3)C2)cn1 (configuration not stated) | 1.92 | 0.301

SMILES | Percent Effect [1] [%] | Percent Effect [2] [%]
O=C(c1cccnc1-n1cccn1)N1CCN(CC2CC2)CC1 | -1.91 | 7.9
Cc1nc2c(c(NC3CC3)n1)CCN(C(=O)C(C)(C)O)CC2 | 3.74 | -3.14
Cc1nc(CN2C[C@@H]3CN(C(=O)C4CC4)C[C@@H]3C2=O)cs1 | -6.04 | -17.6
CC(O)CNC(=O)NCc1ccc(N2CCNC(=O)C2)cc1 (configuration not stated) | 2.09 | -86.8
CCNC(=O)CN1CCCN(C(=O)C2CCCc3[nH]ncc32)CC1 (configuration not stated) | -3.09 | -2
Cc1nn(C)c(Cl)c1C1CCCN1C(=O)c1cc[nH]n1 (configuration not stated) | 3.04 | -8.07
Cc1ncc(CNC(=O)c2nn(C)c3c2CS(=O)(=O)CC3)s1 | -7.14 | -24.6
COCc1cc(O)nc(C2CCCN(Cc3cc(OC)ccc3F)C2)n1 (configuration not stated) | 1.71 | 17.7
CCNC(=O)[C@@H]1C[C@H](NC(=O)c2ccccc2C#N)CN1CCCSC | -0.866 | 0.196
O=C(c1ccc(F)cc1Cl)N1CCC(Nc2cccnn2)CC1 | 4.05 | -21.1
C1CC1c1nsc(N2CCN(C3CC3)CC2)n1 | 2.04 | -7.43
NC(=O)c1ccc(S(=O)(=O)NC(=O)COc2ccc3c(c2)CCC3)cc1 | -2.01 | 13.5
Cc1ccc(C)c(NC(=O)N(C)Cc2cnn(C)c2)c1 | -1.13 | 19.8
CNc1cncc(C2CCCN2Cc2ccccc2OCC(=O)O)n1 (configuration not stated) | 4.48 | 3.64
CSc1nccn1-c1cccc(C(=O)NCc2nnc(C)n2C)c1 | 4.52 | 19.7
CC1c2ncc(CN3CCN(C)CC3)n2CCN1Cc1cccnc1 (configuration not stated) | 1.75 | -23.1
CCn1ccnc1CN1CCN(CCOc2ccccc2OC)CC1 | -3.95 | -17.6
CS(=O)(=O)c1cccc(C(N)c2ccc(F)c(F)c2)c1 (configuration not stated) | -1.19 | -2.5
O=C(NCCC(=O)N1CCCC1)c1nn(-c2ccccc2F)cc1O | -3.29 | -59.6
CC(C)Cc1cc(C(=O)N2CCCC(n3cncn3)C2)[nH]n1 (configuration not stated) | -3.97 | 2.44
COCCCNC(=O)CN(C)C(=O)c1cc(C)sc1C | -2.19 | 10.4
N#Cc1ccc(OCCNc2cccc(C(=O)N3CCOCC3)c2)cc1 | 1.46 | -43.4
COc1cc(C)nc(N2CCN(C(=O)CN(C)C3CC3)CC2)n1 | 0.9 | -33.1
